Reference: PubChem BioAssay (NCI)
The panel holds about 83,000 compounds, 20% with a hit somewhere; the sample as a whole holds those more often.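 Single-concentration screen, 48 h exposure, 96-well plates. Endpoint: percent growth. Below 10 = active.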 Calls of active or inactive are those of the source.

Experiments:
Experiment in all cases: NCI-60 one-dose screen, 48 h (100 = growth as untreated, 0 = no growth, -100 = all killed)
HT29 colon = details: 10 µM unless noted
SNB-75 CNS = details: 10 µM unless noted
SNB-19 CNS = details: 10 µM unless noted
PC-3 prostate = details: 10 µM unless noted
UACC-62 melanoma = details: 10 µM unless noted
LOX IMVI melanoma = details: 10 µM unless noted
SK-MEL-28 melanoma = details: 10 µM
SK-MEL-2 melanoma = details: 10 µM unless noted
U251 CNS = details: 10 µM unless noted
SK-MEL-5 melanoma = details: 10 µM unless noted

Measured: growth

Clc1ccc(-c2nnc(COc3ccc(C4=NNC(c5ccco5)C4)cc3)o2)cc1 (centres undefined)
inactive: HT29 colon 101% | SNB-75 CNS 84.9% | SNB-19 CNS 92.5% | PC-3 prostate 80.8% | UACC-62 melanoma 76.3% | LOX IMVI melanoma 84.8% | SK-MEL-28 melanoma 101% | SK-MEL-2 melanoma 106%

O=C(CN1C=NC2C(N3CCOCC3)=NC=NC21)c1cccc2ccccc12 (centres undefined)
inactive: HT29 colon 111% | SNB-19 CNS 96.7% | U251 CNS 101% | PC-3 prostate 85.2% | UACC-62 melanoma 85.5% | LOX IMVI melanoma 91.9%

CCC(C)(C)C(=O)O[C@H]1C[C@@H](C)C=C2C=C[C@H](C)[C@H](CC[C@@H]3CC=CC(=O)O3)[C@H]21
active: LOX IMVI melanoma -47.4%
inactive: HT29 colon 44.5% | SNB-19 CNS 84% | U251 CNS 82.2% | PC-3 prostate 49.1% | SK-MEL-5 melanoma 71% | UACC-62 melanoma 72.5% | SK-MEL-28 melanoma 79.2% | SK-MEL-2 melanoma 86.1%

O=Cc1c(OCc2cnnn2CC(=O)Nc2ccc(Cl)cc2)ccc2ccccc12
inactive: HT29 colon 107% | SNB-19 CNS 93.8% | U251 CNS 101% | PC-3 prostate 105% | SK-MEL-5 melanoma 100% | UACC-62 melanoma 87% | LOX IMVI melanoma 99.5% | SK-MEL-28 melanoma 102% | SK-MEL-2 melanoma 102%

COc1ccc(Nc2cc(C)nc(NCc3ccccc3)n2)cc1
inactive: HT29 colon 11% | SNB-19 CNS 57.1% | U251 CNS 15.8% | PC-3 prostate 28.1% | SK-MEL-5 melanoma 61.9% | UACC-62 melanoma 69.3% | SK-MEL-28 melanoma 63.9%
active: LOX IMVI melanoma -57.5%

O=C(Nc1ccc(-c2nc3cc4ccccc4cc3[nH]2)cc1)c1cccc(Br)c1
active: LOX IMVI melanoma -6.26%
inactive: HT29 colon 12.4% | SNB-19 CNS 36.2% | U251 CNS 25.9% | PC-3 prostate 51.1% | SK-MEL-5 melanoma 37.1% | UACC-62 melanoma 39% | SK-MEL-28 melanoma 41.8% | SK-MEL-2 melanoma 49.4%

COC(=O)/C(=C\c1c(C)[nH]c2ccccc12)S(=O)(=O)c1ccccc1
inactive: SNB-19 CNS 19.1% | U251 CNS 25.7% | SK-MEL-5 melanoma 34.1% | UACC-62 melanoma 53.8% | LOX IMVI melanoma 15.6% | SK-MEL-28 melanoma 16.6% | SK-MEL-2 melanoma 23.9%
active: HT29 colon 9.54% | PC-3 prostate -1.81%

O=c1oc2ccc(F)cc2c(=O)n1-c1ccc(I)cc1F
active: U251 CNS 0.481% | PC-3 prostate -2.68% | SK-MEL-5 melanoma -84.1% | UACC-62 melanoma -16.4% | SK-MEL-2 melanoma -19.7%
inactive: HT29 colon 46.2% | SNB-19 CNS 15.6% | LOX IMVI melanoma 10.7% | SK-MEL-28 melanoma 12.3%

Cc1c(-c2csc(-n3nc(C(F)(F)F)cc3C(F)(F)F)n2)no[n+]1[O-]
inactive: HT29 colon 99.2% | SNB-19 CNS 94.1% | U251 CNS 104% | PC-3 prostate 98.6% | UACC-62 melanoma 89.5% | LOX IMVI melanoma 99% | SK-MEL-28 melanoma 102% | SK-MEL-2 melanoma 99.4%

CC(C)Cn1c2c(c(=S)[nH]c1=O)CCC2
inactive: HT29 colon 111% | SNB-19 CNS 97.6% | U251 CNS 102% | PC-3 prostate 104% | UACC-62 melanoma 96.1% | LOX IMVI melanoma 101% | SK-MEL-28 melanoma 118% | SK-MEL-2 melanoma 98.2%

C=CCN1C(=O)/C(=c2\sc3n(c2=O)NC2C(N=3)N(CC)C(=O)N2CC)c2ccccc21 (centres undefined)
inactive: HT29 colon 19.9% | SNB-19 CNS 44.5% | U251 CNS 45.8% | PC-3 prostate 30.5% | UACC-62 melanoma 35.5% | LOX IMVI melanoma 47.7% | SK-MEL-28 melanoma 59.9%

NC(CCc1nc2ccccc2c(=O)[nH]1)C(=O)O (centres undefined)
inactive: HT29 colon 104% | SNB-19 CNS 98.3% | U251 CNS 96.6% | PC-3 prostate 102% | UACC-62 melanoma 100% | LOX IMVI melanoma 102% | SK-MEL-28 melanoma 110% | SK-MEL-2 melanoma 102%

CN1C(=O)N(C)C2Nn3c(s/c(=C\c4ccc(Cl)cc4Cl)c3=O)=NC21 (centres undefined)
inactive: HT29 colon 37% | SNB-19 CNS 64% | U251 CNS 61.4% | PC-3 prostate 38.9% | UACC-62 melanoma 47.1% | LOX IMVI melanoma 58.3% | SK-MEL-28 melanoma 62.1% | SK-MEL-2 melanoma 89.2%

CCCN1C(=O)N(CCC)C2C1NN=c1s/c(=C3\C(=O)N(C(C)C)c4ccccc43)c(=O)n12 (centres undefined)
inactive: HT29 colon 18.8% | SNB-19 CNS 47.9% | U251 CNS 48.4% | UACC-62 melanoma 31.5% | LOX IMVI melanoma 41.1% | SK-MEL-28 melanoma 60.7% | SK-MEL-2 melanoma 49.4%

O=Cc1c(OCc2cnnn2CC(=O)Nc2ccc(Br)cc2)ccc2ccccc12
inactive: HT29 colon 97.8% | SNB-19 CNS 90.4% | U251 CNS 90.4% | SK-MEL-5 melanoma 93.9% | UACC-62 melanoma 68.4% | LOX IMVI melanoma 79.5% | SK-MEL-28 melanoma 99.9% | SK-MEL-2 melanoma 102%

C=C[C@@H]1CCC/C=C/[C@@H]2C[C@H](O)C[C@H]2[C@H](O)/C=C/C(=O)O1
inactive: SNB-75 CNS 33.8% | SNB-19 CNS 33.4% | U251 CNS 25.3% | PC-3 prostate 30.3% | UACC-62 melanoma 22.1%
active: SK-MEL-5 melanoma -90.1% | LOX IMVI melanoma -63.6% | SK-MEL-28 melanoma 6.18% | SK-MEL-2 melanoma -1.5%

c1ccc2c(c1)oc1cc3sccc3nc12
inactive: HT29 colon 106% | SNB-19 CNS 98.3% | U251 CNS 92% | PC-3 prostate 93.4% | UACC-62 melanoma 94.2% | LOX IMVI melanoma 96.8% | SK-MEL-28 melanoma 109% | SK-MEL-2 melanoma 95.3%

CCCSC1=NC2C(N(CC)C(=O)N2CC)N1/N=C/C=C/c1ccccc1[N+](=O)[O-] (centres undefined)
inactive: SNB-19 CNS 29.6% | U251 CNS 21.7% | PC-3 prostate 24.9% | UACC-62 melanoma 36.6% | LOX IMVI melanoma 37.7% | SK-MEL-2 melanoma 48.6%
active: HT29 colon 9.1%

CCOC(=O)C(CC(=O)O)=C(C(=O)OCC)C(=O)OCC
inactive: HT29 colon 134% | SNB-19 CNS 109% | PC-3 prostate 112% | UACC-62 melanoma 113% | LOX IMVI melanoma 106% | SK-MEL-28 melanoma 101% | SK-MEL-2 melanoma 128%

COc1cc(/C=C2\Oc3cc(OCCCN4CCCC4)ccc3C2=O)cc(OC)c1
active: HT29 colon -42.4% | LOX IMVI melanoma -78%
inactive: SNB-19 CNS 64.7% | U251 CNS 18.3% | PC-3 prostate 39.3% | UACC-62 melanoma 71.1% | SK-MEL-28 melanoma 73.5% | SK-MEL-2 melanoma 108%

NC(=O)CSc1nc(-c2ccc(F)cc2)cc(-c2ccco2)n1
inactive: SNB-75 CNS 99.2% | SNB-19 CNS 106% | U251 CNS 99.2% | PC-3 prostate 89.1% | SK-MEL-5 melanoma 103% | UACC-62 melanoma 95.4% | LOX IMVI melanoma 96.4% | SK-MEL-28 melanoma 115% | SK-MEL-2 melanoma 101%

CN1C(=O)N(C)C2C1NN=c1s/c(=C\c3ccc([N+](=O)[O-])cc3)c(=O)n12 (centres undefined)
inactive: HT29 colon 25.9% | SNB-19 CNS 54% | U251 CNS 69.8% | PC-3 prostate 45.8% | UACC-62 melanoma 39.4% | LOX IMVI melanoma 51.3% | SK-MEL-28 melanoma 76.9% | SK-MEL-2 melanoma 64.6%

NC1C(N)C(N)C1N (centres undefined)
inactive: HT29 colon 106% | SNB-19 CNS 94.3% | U251 CNS 101% | PC-3 prostate 96.1% | UACC-62 melanoma 99.1% | LOX IMVI melanoma 95.1% | SK-MEL-2 melanoma 92%
